Assay results: the supplement of paper PMC10849652
Targets with a hit are over-represented here; the source holds about 7,900 in all. About 0.6% of all pairs of compound and target were hits. Unmarked numbers belong to inactive results.

Compound: c1cn2cc(-c3ccc4cn[nH]c4c3)nc(Nc3ccc(N4CCOCC4)cc3)c2n1 [entospletinib]
Assay: log2 fold change, soluble protein after heating vs DMSO (PISA); higher = thermal stabilisation; K562 cells, 10 uM, 30 min; active = over 0.2 and 3.5 SD of the protein, either way, in both replicates (recomputed)
Outline: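 K562 cells at 2×10^6 cells/mL were given 10 μM compound for 30 min. Aliquots then went through 3 min of heating across 48°C-58°C, were pooled, and were extracted in PBS with 0.5% NP-40 at 4°C, and the supernatant after 21,000xg for 90 min was quantified by TMTpro 16plex LC-MS/MS with channel sums equalised. Thermal stability relative to control samples, from duplicates, is given as log2 fold change.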

Sequence of UniProt Q9UBY8 (Q9UBY8 whole entry, looked up): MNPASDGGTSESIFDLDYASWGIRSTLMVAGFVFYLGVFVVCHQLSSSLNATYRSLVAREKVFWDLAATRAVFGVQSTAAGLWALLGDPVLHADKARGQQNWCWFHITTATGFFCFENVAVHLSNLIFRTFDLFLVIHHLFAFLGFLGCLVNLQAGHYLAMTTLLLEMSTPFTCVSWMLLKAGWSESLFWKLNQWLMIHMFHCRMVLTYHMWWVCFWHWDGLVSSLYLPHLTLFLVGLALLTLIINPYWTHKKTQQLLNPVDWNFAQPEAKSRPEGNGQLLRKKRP
Sequence of UniProt Q9H444 (Q9H444 whole entry, looked up): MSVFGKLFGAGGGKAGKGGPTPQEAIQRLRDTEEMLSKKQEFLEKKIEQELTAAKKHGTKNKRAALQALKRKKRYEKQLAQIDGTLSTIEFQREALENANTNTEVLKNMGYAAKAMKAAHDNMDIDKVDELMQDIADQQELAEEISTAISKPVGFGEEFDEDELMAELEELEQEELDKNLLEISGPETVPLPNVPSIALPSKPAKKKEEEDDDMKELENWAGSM
Sequence of UniProt O14578 (O14578 whole entry, looked up): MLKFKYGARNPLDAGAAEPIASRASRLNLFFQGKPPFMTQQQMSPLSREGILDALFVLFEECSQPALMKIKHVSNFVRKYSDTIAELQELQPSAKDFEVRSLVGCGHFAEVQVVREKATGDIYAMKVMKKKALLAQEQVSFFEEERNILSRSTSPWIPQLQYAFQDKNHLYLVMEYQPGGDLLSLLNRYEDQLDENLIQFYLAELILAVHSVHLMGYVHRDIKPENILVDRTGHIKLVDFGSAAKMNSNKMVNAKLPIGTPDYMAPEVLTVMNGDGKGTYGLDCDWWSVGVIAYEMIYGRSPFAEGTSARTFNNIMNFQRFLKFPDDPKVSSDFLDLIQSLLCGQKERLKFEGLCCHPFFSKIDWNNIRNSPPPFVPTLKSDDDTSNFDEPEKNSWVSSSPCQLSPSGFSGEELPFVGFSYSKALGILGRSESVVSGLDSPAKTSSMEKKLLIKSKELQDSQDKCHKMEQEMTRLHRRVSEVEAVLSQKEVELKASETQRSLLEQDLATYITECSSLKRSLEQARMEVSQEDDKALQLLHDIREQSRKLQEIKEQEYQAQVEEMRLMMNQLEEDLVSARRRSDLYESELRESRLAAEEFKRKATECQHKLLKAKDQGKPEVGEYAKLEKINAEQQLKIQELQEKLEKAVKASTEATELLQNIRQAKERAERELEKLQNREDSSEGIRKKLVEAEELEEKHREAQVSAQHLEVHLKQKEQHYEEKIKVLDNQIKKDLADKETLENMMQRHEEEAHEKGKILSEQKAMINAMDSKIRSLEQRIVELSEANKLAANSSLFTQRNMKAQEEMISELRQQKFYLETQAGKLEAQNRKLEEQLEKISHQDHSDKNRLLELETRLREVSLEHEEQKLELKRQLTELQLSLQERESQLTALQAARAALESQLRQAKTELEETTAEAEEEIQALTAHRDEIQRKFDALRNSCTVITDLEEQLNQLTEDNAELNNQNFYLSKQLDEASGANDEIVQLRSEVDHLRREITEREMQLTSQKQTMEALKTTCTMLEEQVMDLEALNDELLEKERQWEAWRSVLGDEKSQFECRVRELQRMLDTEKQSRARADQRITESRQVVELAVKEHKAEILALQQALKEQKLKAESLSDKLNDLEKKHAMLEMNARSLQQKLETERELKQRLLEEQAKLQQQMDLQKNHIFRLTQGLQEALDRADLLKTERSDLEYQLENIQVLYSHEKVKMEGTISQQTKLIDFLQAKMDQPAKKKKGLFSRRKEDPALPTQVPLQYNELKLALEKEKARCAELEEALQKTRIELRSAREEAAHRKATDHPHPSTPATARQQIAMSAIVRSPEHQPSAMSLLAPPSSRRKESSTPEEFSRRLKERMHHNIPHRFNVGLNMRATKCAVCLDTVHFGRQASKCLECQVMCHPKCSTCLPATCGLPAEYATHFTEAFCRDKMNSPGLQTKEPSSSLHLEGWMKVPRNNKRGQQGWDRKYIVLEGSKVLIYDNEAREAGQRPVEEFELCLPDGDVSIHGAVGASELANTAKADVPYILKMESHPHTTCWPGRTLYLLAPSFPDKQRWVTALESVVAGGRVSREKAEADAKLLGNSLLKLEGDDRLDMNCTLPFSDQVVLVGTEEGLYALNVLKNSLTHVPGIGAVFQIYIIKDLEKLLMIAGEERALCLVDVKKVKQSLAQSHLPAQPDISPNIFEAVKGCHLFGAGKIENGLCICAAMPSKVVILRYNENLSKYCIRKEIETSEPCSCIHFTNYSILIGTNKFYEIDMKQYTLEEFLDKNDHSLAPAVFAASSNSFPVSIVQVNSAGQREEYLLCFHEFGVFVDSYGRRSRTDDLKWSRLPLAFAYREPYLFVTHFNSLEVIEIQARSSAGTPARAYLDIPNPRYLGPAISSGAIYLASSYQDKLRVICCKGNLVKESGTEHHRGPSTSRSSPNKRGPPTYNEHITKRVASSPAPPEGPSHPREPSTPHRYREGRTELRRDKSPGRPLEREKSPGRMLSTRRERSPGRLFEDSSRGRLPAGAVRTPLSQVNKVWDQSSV
Sequence of UniProt O60563 (O60563 whole entry, looked up): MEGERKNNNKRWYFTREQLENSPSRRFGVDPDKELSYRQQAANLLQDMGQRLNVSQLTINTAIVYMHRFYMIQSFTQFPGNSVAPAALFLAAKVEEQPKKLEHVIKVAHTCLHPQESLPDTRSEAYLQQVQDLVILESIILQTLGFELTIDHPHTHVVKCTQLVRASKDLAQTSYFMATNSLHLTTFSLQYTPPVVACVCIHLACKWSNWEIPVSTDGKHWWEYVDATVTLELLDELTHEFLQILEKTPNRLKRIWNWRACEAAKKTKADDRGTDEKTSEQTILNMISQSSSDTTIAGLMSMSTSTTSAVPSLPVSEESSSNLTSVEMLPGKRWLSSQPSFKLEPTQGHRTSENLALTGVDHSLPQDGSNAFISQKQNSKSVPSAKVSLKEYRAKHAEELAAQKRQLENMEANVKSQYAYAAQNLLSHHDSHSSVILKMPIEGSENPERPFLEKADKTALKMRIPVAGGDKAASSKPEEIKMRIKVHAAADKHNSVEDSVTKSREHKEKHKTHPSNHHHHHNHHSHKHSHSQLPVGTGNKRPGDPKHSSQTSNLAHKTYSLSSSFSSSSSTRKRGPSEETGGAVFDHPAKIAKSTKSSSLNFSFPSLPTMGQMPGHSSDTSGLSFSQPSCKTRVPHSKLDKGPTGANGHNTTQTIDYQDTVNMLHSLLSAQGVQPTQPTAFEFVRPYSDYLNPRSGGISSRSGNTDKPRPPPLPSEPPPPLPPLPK
Sequence of UniProt Q9BT78 (Q9BT78 whole entry, looked up): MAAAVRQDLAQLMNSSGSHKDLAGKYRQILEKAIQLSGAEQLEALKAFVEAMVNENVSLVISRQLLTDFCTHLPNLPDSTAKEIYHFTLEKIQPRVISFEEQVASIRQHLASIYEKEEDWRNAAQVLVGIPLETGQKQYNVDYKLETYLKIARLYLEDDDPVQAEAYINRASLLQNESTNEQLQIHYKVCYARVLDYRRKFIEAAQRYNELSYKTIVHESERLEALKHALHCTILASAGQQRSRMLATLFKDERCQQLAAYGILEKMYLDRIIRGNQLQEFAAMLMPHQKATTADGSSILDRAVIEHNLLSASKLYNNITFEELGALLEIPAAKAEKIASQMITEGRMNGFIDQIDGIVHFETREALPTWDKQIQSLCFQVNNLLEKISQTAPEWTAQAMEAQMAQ
Sequence of UniProt O75153 (O75153 whole entry, looked up): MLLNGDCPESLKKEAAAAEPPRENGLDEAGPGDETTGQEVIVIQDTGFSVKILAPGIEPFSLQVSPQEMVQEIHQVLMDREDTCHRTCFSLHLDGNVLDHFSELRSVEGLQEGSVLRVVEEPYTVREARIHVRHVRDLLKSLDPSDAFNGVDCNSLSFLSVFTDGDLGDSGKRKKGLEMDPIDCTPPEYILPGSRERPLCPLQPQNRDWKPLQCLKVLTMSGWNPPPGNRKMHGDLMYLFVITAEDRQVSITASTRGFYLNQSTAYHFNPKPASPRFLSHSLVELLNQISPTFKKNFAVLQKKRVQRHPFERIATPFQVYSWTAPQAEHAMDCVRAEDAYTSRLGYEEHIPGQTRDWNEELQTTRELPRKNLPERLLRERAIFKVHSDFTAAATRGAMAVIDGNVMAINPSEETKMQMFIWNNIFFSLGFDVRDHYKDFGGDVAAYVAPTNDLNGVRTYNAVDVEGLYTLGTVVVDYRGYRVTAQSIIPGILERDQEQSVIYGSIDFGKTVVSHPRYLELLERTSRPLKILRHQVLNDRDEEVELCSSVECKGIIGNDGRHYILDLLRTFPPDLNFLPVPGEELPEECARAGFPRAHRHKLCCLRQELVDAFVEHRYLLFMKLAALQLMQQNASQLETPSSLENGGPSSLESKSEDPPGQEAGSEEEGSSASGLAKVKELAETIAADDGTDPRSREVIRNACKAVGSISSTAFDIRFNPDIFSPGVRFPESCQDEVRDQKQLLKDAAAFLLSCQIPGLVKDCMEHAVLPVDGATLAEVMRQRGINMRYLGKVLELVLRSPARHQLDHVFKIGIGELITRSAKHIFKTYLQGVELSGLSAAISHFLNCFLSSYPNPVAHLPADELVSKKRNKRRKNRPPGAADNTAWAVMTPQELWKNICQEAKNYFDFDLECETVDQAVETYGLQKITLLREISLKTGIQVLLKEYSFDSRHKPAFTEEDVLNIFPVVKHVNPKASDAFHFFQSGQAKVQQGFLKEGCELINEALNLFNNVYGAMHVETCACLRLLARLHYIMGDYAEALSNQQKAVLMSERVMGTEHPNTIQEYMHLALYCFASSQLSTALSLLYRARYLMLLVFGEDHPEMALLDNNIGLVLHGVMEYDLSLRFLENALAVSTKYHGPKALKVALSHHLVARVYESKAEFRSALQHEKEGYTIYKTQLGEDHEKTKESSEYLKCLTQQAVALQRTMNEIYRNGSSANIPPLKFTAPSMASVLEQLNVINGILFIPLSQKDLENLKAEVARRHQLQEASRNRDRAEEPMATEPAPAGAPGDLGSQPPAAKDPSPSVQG
Sequence of UniProt A8MTT3 (A8MTT3 whole entry, looked up): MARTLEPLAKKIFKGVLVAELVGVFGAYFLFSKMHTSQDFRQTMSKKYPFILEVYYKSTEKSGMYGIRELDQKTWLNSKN

Row | Target | log2 fold change
1 | CKS1B (UniProt P61024) | 0
2 | CEBPZOS (UniProt A8MTT3) | 0.203
3 | CCDC57 (UniProt Q2TAC2) | -0.044
4 | CES2 isoform 4 (UniProt O00748) | 0.02
5 | CCNT1 (UniProt O60563) | 0.038
6 | COASY isoform 2 (UniProt Q13057) | -0.076
7 | CDKN2AIP (UniProt Q9NXV6) | -0.014
8 | CLCN7 (UniProt P51798) | -0.007
9 | CHCHD4 isoform 2 (UniProt Q8N4Q1) | 0.036
10 | CD55 isoform 7 (UniProt P08174) | -0.006
11 | CKS2 (UniProt P33552) | 0.04
12 | CDK2AP2 (UniProt O75956) | 0.101
13 | CDK5 (UniProt Q00535) | -0.022
14 | CFAP36 isoform 2 (UniProt Q96G28) | 0.116
15 | CLASP2 isoform 3 (UniProt O75122) | -0.046
16 | COPS4 (UniProt Q9BT78) | 0.003
17 | CLUH (UniProt O75153) | 0.06
18 | CD151 (UniProt P48509) | -0.121
19 | CMTM3 (UniProt Q96MX0) | 0.043

Row | Target | log2 fold change
20 | C15orf41 (UniProt Q9Y2V0) | 0.032
21 | CRK (UniProt P46108) | -0.022
22 | CEP128 (UniProt Q6ZU80) | -0.064
23 | CIZ1 (UniProt Q9ULV3) | -0.012
24 | COX7B (UniProt P24311) | 0.005
25 | CRLF3 (UniProt Q8IUI8) | 0.089
26 | CD63 (UniProt P08962) | -0.049
27 | CBX5 (UniProt P45973) | 0.01
28 | CHP1 (UniProt Q99653) | 0.044
29 | CHMP4B (UniProt Q9H444) | 0.044
30 | C9orf64 (UniProt Q5T6V5) | 0.009
31 | CD53 (UniProt P19397) | 0.073
32 | CCDC9 (UniProt Q9Y3X0) | 0.115
33 | CLN8 (UniProt Q9UBY8) | 0.022
34 | CPSF6 isoform 2 (UniProt Q16630) | 0.064
35 | CLSPN (UniProt Q9HAW4) | 0.057
36 | CDC26 (UniProt Q8NHZ8) | 0.023
37 | CIT isoform 4 (UniProt O14578) | -0.168
38 | CCND3 (UniProt P30281) | -0.154
